Assay [1] has as its target Tyrosine-protein kinase SYK (Homo sapiens) (UniProt P43405). To be noted: at 1 µM.
Assay [2] concerns the target T1, Tyrosine-protein kinase Tec (Homo sapiens) (UniProt P42680).
T1 sequence (whole entry): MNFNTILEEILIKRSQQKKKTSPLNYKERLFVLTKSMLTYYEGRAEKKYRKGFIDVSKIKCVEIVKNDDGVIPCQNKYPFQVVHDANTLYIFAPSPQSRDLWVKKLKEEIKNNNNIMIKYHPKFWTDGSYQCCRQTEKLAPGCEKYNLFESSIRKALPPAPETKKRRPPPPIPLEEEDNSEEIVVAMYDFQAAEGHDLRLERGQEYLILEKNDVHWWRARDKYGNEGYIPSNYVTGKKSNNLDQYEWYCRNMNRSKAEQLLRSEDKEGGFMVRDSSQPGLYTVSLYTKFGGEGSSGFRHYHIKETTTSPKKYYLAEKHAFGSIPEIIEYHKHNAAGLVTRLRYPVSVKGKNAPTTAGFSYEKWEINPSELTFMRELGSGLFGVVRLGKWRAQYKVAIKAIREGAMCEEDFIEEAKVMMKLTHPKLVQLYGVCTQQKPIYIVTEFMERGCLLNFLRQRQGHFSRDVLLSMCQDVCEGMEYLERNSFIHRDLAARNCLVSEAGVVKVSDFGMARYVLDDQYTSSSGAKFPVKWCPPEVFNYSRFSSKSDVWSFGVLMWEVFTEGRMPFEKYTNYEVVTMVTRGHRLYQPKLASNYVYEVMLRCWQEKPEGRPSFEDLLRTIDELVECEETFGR
To be noted: at 0.1 µM.

Assay [3] concerns the target T1, Tyrosine-protein kinase Tec (Homo sapiens). To be noted: at 1 µM.
In assay [4] the target is Angiopoietin-1 receptor (Homo sapiens) (UniProt Q02763). To be noted: at 0.1 µM.
Sequence of Angiopoietin-1 receptor (Homo sapiens) (Q02763 whole entry): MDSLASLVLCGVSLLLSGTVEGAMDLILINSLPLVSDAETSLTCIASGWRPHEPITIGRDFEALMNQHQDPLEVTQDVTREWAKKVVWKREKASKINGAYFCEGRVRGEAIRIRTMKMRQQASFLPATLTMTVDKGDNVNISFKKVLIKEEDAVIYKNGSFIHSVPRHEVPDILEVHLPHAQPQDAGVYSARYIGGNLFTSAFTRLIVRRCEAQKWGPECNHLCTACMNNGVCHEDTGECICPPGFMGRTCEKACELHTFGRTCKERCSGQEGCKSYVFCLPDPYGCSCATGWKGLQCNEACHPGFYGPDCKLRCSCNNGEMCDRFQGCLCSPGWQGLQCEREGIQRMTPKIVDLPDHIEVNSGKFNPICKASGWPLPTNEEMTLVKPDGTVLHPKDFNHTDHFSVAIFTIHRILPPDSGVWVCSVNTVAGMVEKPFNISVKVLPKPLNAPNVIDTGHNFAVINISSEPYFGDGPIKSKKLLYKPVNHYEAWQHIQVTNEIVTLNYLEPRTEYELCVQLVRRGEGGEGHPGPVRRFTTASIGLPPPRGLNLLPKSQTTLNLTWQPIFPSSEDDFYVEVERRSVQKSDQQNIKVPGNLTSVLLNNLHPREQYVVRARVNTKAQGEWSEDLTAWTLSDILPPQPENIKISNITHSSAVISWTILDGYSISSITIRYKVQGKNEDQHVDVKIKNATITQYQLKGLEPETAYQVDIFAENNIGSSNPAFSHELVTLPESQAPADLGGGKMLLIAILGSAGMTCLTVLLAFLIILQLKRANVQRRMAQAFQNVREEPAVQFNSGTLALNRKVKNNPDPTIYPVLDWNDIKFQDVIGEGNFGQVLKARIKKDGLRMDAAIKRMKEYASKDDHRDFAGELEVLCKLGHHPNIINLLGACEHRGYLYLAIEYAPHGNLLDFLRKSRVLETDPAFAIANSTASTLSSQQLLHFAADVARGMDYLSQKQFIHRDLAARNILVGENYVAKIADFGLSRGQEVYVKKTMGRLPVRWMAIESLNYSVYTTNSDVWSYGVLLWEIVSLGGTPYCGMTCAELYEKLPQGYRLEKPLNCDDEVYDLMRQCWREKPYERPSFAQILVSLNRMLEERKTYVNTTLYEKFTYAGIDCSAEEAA
The target is the same in assay [5]. To be noted: at 1 µM.
Assay [6] addresses T2, Non-receptor tyrosine-protein kinase TNK1 (Homo sapiens) (UniProt Q13470).
T2 sequence (whole entry): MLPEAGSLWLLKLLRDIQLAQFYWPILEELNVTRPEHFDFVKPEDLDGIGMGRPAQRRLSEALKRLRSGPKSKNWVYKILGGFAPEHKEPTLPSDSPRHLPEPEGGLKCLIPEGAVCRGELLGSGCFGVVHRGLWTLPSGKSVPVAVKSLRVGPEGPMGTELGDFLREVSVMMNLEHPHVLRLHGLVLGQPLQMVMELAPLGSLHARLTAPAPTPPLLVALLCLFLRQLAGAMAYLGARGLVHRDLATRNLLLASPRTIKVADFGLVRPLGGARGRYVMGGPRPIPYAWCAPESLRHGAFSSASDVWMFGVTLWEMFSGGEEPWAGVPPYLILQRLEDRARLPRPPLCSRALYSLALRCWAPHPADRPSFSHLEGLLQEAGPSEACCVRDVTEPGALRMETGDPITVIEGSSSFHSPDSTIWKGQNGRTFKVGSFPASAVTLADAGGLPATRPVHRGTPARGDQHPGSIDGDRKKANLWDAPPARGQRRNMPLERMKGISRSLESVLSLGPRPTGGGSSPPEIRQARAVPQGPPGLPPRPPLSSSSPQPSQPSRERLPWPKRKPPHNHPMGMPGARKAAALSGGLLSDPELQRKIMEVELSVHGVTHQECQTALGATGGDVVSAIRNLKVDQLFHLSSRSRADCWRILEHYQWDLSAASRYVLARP
To be noted: at 0.1 µM.

Assay [7] addresses T2, Non-receptor tyrosine-protein kinase TNK1 (Homo sapiens). To be noted: at 1 µM.
In assay [8] the target is Activated CDC42 kinase 1 (Homo sapiens) (UniProt Q07912). To be noted: at 0.1 µM.
Sequence of Activated CDC42 kinase 1 (Homo sapiens) (Q07912 whole entry, looked up): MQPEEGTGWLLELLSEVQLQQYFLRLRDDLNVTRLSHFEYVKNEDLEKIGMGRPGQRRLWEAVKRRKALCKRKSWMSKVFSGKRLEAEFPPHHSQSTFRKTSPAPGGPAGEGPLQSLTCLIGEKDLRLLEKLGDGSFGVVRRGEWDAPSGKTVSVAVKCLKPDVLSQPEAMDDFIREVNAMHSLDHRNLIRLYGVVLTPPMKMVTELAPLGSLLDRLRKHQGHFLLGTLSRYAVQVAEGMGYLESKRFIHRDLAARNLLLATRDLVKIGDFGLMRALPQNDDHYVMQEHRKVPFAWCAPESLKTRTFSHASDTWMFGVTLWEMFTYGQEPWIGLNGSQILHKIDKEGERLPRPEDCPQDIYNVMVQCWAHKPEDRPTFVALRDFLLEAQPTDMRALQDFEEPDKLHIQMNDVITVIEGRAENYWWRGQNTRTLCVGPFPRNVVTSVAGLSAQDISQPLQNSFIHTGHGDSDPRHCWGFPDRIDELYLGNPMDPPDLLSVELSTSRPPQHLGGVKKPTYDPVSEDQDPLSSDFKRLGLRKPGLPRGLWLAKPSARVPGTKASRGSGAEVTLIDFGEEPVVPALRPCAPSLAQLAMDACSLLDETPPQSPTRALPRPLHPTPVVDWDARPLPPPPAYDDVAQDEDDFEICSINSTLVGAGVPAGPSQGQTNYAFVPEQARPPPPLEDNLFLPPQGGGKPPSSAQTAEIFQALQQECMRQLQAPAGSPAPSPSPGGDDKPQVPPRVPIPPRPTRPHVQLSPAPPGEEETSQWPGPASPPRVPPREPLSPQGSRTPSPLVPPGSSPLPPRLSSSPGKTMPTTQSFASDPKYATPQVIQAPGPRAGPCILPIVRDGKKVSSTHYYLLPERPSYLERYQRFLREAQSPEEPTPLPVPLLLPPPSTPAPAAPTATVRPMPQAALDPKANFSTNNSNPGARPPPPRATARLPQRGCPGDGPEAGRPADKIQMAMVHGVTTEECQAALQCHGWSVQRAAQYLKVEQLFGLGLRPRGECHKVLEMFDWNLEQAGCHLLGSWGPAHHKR
Assay [9] shares this target. To be noted: at 1 µM.
Assay [10] concerns the target High affinity nerve growth factor receptor (Homo sapiens) (UniProt P04629). To be noted: at 0.1 µM.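 Further: each value is a mean of replicate percent inhibition readings against TRKA kinase.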

This is an account of results in ChEMBL document CHEMBL1961873, “Compounds: GSK PKIS; Assays: Nanosyn kinase panel” (2012).

Sequence of High affinity nerve growth factor receptor (Homo sapiens) (P04629 33-796 limits assumed): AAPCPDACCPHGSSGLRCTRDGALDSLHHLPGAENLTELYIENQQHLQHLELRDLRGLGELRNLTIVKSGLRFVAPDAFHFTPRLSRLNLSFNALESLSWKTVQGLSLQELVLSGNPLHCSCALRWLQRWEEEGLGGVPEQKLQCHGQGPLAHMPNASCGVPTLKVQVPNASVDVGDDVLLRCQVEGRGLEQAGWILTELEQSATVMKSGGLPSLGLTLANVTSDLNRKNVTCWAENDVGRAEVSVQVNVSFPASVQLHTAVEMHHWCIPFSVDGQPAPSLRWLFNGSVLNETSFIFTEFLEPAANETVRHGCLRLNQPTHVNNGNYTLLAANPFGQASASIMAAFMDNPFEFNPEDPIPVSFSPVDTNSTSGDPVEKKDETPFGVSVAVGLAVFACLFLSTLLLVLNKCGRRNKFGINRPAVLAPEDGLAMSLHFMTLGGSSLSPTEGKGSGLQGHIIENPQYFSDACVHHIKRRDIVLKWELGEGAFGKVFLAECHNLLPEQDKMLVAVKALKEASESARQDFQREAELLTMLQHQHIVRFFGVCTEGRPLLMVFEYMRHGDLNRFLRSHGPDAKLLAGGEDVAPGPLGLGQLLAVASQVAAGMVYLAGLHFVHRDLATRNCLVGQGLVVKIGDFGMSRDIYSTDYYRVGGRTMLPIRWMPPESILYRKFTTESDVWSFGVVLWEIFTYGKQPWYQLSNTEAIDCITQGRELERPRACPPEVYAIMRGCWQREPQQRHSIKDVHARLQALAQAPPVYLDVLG

One may read the inhibition as the change of the read-out against control, counted positive when it falls. With `COc1ccc(CNC(=O)c2ccc(-c3cc(-c4nnc(C)o4)ccc3C)cc2)cc1`, the inhibition in assay [1] amounted to 0.6%; in assay [2] it was 2.72%; in assay [3], 3.52%; in [4] it was 3.37%; in assay [5], 8.26%; in assay [6], 6.31%. Also, the inhibition in assay [7] was 16%; in assay [8], 3.84%; in [9], 6%; in assay [10] it was -2.81%.

For `CCCN1CCC(c2ccc(Nc3nc(Nc4cc(F)ccc4C(N)=O)c4cc[nH]c4n3)c(OC)c2)CC1`, the inhibition was 73.4% in [1]; 2.15% in assay [2]; 7.76% in assay [3]; 2.84% in assay [4]; 4.59% in assay [5]; 46.4% in [6]. In addition, the inhibition in [7] came to 92.8%; in [8], 5.57%; in assay [9], 44.3%; in assay [10], 1.74%.

For the molecule `Fc1cccc(COc2ccc(Nc3ncnc4sc(-c5ccco5)cc34)cc2Cl)c1`, the inhibition was -6.92% in assay [1]; 0.94% in assay [2]; 5.13% in [3]; 4.1% in [4]; 6.76% in assay [5]; 1.8% in assay [6]. Besides, the inhibition in assay [7] was 17%; in assay [8] it was 1.13%; in assay [9] it was 1.93%; in assay [10], 1.02%.

For `Cc1ccc2c(-c3ccnc(Nc4ccccc4)n3)c(-c3ccc(F)cc3)nn2n1`, the inhibition in assay [1] was -4.62%; in assay [2] it was 10.6%; in assay [3], 38.1%; in [4] it was 3.44%; in assay [5] it was 17.5%; in assay [6] it was 3.52%. Also, the inhibition turned out to be 14.2% in assay [7], 1.74% in assay [8], 7.9% in assay [9] and 9% in [10].

With `Cc1cccc2c1NC(=O)/C2=N\Nc1ccc(S(N)(=O)=O)cc1`, the inhibition is -1.74% in assay [1]; 5.22% in assay [2]; 7.22% in assay [3]; 1.65% in [4]; 1.24% in assay [5]; 2.15% in [6]. The inhibition in [7] was found to be 5.82%; in [8] it was 1.06%; in assay [9], 1.59%; in assay [10], 4.96%.

Turning to `CNC(=O)c1cc(-c2ccc(F)cc2)cc(-c2ccc(S(=O)(=O)N3CCCC3)cc2)c1N`, the inhibition worked out at 0.73% in [1]; 2.93% in assay [2]; 3.29% in assay [3]; 2.3% in [4]; 2.3% in [5]; 2.65% in assay [6]. The inhibition in assay [7] was determined as 2.41%; in assay [8] it was 0.47%; in assay [9], 1.54%; in [10] it was 1.97%.

In the case of `O=C(Nc1n[nH]c2cc(-c3ccc(F)cc3)ccc12)C1CC1`, the inhibition in assay [1] was found to be 1.05%; in assay [2] it was 3.06%; in assay [3], 4.11%; in [4], 1.89%; in assay [5], 6.64%; in [6], 0.9%. The inhibition in assay [7] turned out to be 5.38%; in [8], 0.53%; in assay [9], 1.19%; in assay [10], 4.77%.

As to `O=S(=O)(CCNCc1ccc(-c2ccc3ncnc(Nc4ccc(OCc5cccc(F)c5)c(Cl)c4)c3c2)o1)c1ccccc1`, the inhibition in [1] was -4.14%; in assay [2], 1.85%; in [3] it was 5.02%; in [4], 5.73%; in assay [5], 8.7%; in assay [6], 4.16%. The inhibition was found to be 22.3% in [7], 2.38% in assay [8], 1.4% in assay [9] and 2.46% in assay [10].

On to `FC(F)(F)c1cccc(-c2nn3ncccc3c2-c2ccnc(Nc3ccc4c(c3)OCCO4)n2)c1`, for which the inhibition is -1.91% in [1]; 4.21% in assay [2]; 15.5% in [3]; 4.09% in assay [4]; 10.6% in [5]; 1.44% in assay [6]. The inhibition in [7] came to 5.7%; in assay [8], 0.31%; in assay [9], 0.47%; in assay [10], 1.71%.

Take `CC(=O)NCc1cccc(C#Cc2cncnc2Nc2ccc(OCc3cccc(F)c3)c(Cl)c2)c1`: the inhibition is 2.55% in assay [1]; 0.58% in assay [2]; 0.89% in [3]; 0.95% in assay [4]; 4.38% in assay [5]; -1.56% in assay [6]. The inhibition in assay [7] was -1.3%; in [8] it was -0.45%; in assay [9] it was -0.03%; in [10] it was 1.25%.

As to `CNC(=O)c1cccc(C#Cc2cncnc2Nc2ccc(OCc3cccc(F)c3)c(Cl)c2)c1`, the inhibition is 0.47% in assay [1]; 0.86% in assay [2]; 2.99% in [3]; -0.1% in [4]; 2.32% in assay [5]; -0.06% in [6]. Besides, the inhibition is 10.8% in assay [7], -0.6% in assay [8], 0.21% in [9] and -0.85% in [10].

On to `Nc1nc(-c2cccc(Cl)c2)c(-c2ccc3ncccc3n2)s1`, for which the inhibition was -0.99% in [1]; 5.56% in assay [2]; 5.26% in assay [3]; 4.2% in assay [4]; 5.76% in [5]; 3.08% in assay [6]. Moreover, the inhibition in [7] turned out to be 11.5%; in assay [8], 3.52%; in [9], 2.83%; in [10], 2.32%.

As for `COc1ccc(-c2cc3c(N)ncnc3o2)cc1`, the inhibition in assay [1] was -0.57%; in [2] it was -1.03%; in [3] it was 3.07%; in [4], 2.49%; in [5], 2.73%; in assay [6], -0.85%. Also, the inhibition in assay [7] is 6.1%; in [8] it was -0.17%; in assay [9] it was 1.96%; in [10], -0.83%.

Consider `CCN1CCC(CC(=O)Nc2n[nH]c3nnc(-c4cccc(F)c4F)cc23)CC1`, for which the inhibition in assay [1] is -2.27%; in assay [2], 0.83%; in [3], 2.99%; in assay [4], 1.5%; in [5] it was 10.3%; in assay [6], 1.03%. Moreover, the inhibition in assay [7] is 4.94%; in assay [8], 0.46%; in [9], 1.64%; in assay [10], -1.1%.

With `CN(C)CCOc1ccc(-c2nc(-c3ccncc3)c(-c3ccc4c(c3)CC/C4=N\O)[nH]2)cc1`, the inhibition in [1] was -0.9%; in assay [2], 4.78%; in [3] it was 5.79%; in [4], 2.29%; in assay [5], 11.9%; in assay [6], 2.5%. In addition, the inhibition in assay [7] is 10.2%; in [8], 1.21%; in assay [9], 2.51%; in [10], 2.02%.

Regarding `CC(C)COC(=O)c1ccc2c(c1)/C(=C/Nc1ccc(S(N)(=O)=O)cc1)C(=O)N2`, the inhibition in [1] is -2.67%; in assay [2], 0.3%; in assay [3], 6.56%; in assay [4] it was 0.75%; in [5], 7.91%; in assay [6] it was -3.82%. Moreover, the inhibition was 5.07% in assay [7], -0.91% in [8], 0.01% in assay [9] and 2.03% in assay [10].

As to `COc1cc2c(cc1Nc1nc(Nc3ccsc3C(N)=O)c3cc[nH]c3n1)N(C(=O)CN(C)C)CCC2(C)C`, the inhibition in [1] turned out to be 4.93%; in [2], 5.38%; in assay [3], 8.93%; in [4] it was 1.06%; in assay [5] it was 3.63%; in assay [6], 60.5%. The inhibition in assay [7] is 89.3%; in assay [8] it was 6.79%; in [9] it was 43.5%; in assay [10] it was 2.83%.
